In all, about 5,500 compounds went through this assay and about 2,000 (36%) were called active. Inconclusive results (about 18%) are left out. No stated cut-off is given here; in the data, active means normalized growth mostly below about 0.91 (no sharp cut-off); inconclusive means no clear call, values can overlap the other calls; inactive means mostly above about 0.92. Some of the results follow.
Assay: chemical genetic growth profiling, strain panel (AID 1159580);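 further: tested at 20 µM; growth read once vehicle control cultures reached saturation at 30 °C; 1 = growth at the plate median or of vehicle wells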
Conditions: S. cerevisiae deletion strains, growth OD

Measured: normalized growth

O=Nc1c(-c2c(O)[nH]c3ccccc23)[nH]c2ccccc12
inactive: locus YCL061C, strain MRC1 (second series), stronger effect = lower value 0.997 | locus YDR363W, strain ESC2, stronger effect = lower value 0.976 | locus YGR078C, strain PAC10, stronger effect = lower value 0.985 | locus YJR075W, strain HOC1, stronger effect = lower value 1.01 | locus YNL153C, strain GIM3, stronger effect = lower value 1 | locus YNL224C, strain SQS1, stronger effect = lower value 0.951
active: locus YAL040C, strain CLN3, stronger effect = lower value 0.529 | locus YER002W, strain NOP16, stronger effect = lower value 0.587 | locus YNL175C, strain NOP13, stronger effect = lower value 0.676 | locus YNL197C, strain WHI3, stronger effect = lower value 0.869 | locus YOR083W, strain WHI5 (second series), stronger effect = lower value 0.46
